# Results published in article PMC7862700, “An all-to-all approach to the identification of sequence-specific readers for epigenetic DNA modifications on cytosine”.
# Columns and labels:
# Assay in all cases: DAPPL (digital affinity profiling via proximity ligation, sequencing); 10 mM Tris-HCl pH 7.5, 50 mM NaCl, 1 mM DTT, 4% glycerol, room temperature, 30 min; GST-TFs on glutathione beads, 16-mer random dsDNA library, 0.1% formaldehyde crosslink after washing; high values mean tight binding
# FEV = target: T1, FEV (Homo sapiens, UniProt Q99581 1-238); conditions: protein: recombinant; tags: N-terminal GST; dsDNA, one strand shown
# T1 sequence: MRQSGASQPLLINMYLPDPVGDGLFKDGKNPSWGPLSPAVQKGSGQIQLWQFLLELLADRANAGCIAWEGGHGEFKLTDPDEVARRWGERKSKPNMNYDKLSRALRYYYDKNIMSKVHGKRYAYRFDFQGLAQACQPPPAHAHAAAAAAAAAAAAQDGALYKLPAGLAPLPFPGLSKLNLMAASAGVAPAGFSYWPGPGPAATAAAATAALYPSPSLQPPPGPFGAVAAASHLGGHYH
# Method in brief: (§1)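 Yeast served to express human transcription factors as GST fusions, which were then captured on glutathione beads and labelled with DNA barcodes. Pooled with a tag-only sample, they were incubated with 200 nmole of a 16-mer random double-stranded DNA library for 30 min at room temperature in Tris/NaCl/DTT/glycerol buffer, washed, crosslinked with 0.1% formaldehyde, ligated by proximity, amplified by PCR and sequenced. Dividing each hexamer's read frequency for a factor by its frequency for the tag-only sample gives the binding signal.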
# ETV5 = ETV5 (Homo sapiens, UniProt P41161 1-510); conditions: protein: recombinant; tags: N-terminal GST; dsDNA, one strand shown
# Method in brief: as §1
# HSF1 = HSF1 (Homo sapiens, UniProt Q00613 1-529); conditions: protein: recombinant; tags: N-terminal GST; chain copies: 3; dsDNA, one strand shown
# Method in brief: as §1
# SPIC = target: T2, SPIC (Homo sapiens, UniProt Q8N5J4 1-248); conditions: protein: recombinant; tags: N-terminal GST; dsDNA, one strand shown
# T2 sequence: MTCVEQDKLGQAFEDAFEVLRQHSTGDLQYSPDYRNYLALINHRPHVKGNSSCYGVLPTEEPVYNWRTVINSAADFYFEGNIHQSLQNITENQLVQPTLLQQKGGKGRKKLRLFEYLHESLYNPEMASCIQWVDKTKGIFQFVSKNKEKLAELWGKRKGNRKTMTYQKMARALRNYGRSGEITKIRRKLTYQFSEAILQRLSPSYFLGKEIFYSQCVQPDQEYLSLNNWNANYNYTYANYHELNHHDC
# Method in brief: as §1
# ELF4 = ELF4 (Homo sapiens, UniProt Q99607 1-663); conditions: protein: recombinant; tags: N-terminal GST; dsDNA, one strand shown
# Method in brief: as §1
# ELK4 = target: T3, ELK4 (Homo sapiens, UniProt P28324-2 1-405); conditions: protein: recombinant; tags: N-terminal GST; dsDNA, one strand shown
# T3 sequence: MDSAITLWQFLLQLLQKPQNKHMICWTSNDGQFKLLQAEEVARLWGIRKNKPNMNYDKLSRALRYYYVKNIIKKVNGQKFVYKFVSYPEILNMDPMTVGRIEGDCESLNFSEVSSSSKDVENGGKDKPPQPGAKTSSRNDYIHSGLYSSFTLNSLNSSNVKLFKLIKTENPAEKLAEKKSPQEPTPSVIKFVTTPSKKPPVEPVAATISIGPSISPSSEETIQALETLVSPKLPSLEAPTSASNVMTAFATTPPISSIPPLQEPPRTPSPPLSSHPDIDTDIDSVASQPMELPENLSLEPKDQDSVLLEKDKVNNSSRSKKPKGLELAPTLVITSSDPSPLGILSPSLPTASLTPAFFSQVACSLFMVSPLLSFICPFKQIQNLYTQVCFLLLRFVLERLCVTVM
# Method in brief: as §1
# ETV2 = target: T4, ETV2 (Homo sapiens, UniProt O00321 1-342); conditions: protein: recombinant; tags: N-terminal GST; dsDNA, one strand shown
# T4 sequence: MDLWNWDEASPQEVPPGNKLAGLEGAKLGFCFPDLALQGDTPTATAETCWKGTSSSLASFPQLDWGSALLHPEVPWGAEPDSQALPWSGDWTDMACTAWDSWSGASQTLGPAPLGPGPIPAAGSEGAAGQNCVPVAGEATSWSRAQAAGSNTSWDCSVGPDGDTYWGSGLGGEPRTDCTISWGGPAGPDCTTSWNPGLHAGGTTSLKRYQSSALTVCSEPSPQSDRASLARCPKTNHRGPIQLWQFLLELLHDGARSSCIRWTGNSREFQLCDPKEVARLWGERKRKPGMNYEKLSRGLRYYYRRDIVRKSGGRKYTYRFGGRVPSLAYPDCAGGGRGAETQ
# Method in brief: as §1
# ELF3 = target: T5, ELF3 (Homo sapiens, UniProt P78545 1-371); conditions: protein: recombinant; tags: N-terminal GST; dsDNA, one strand shown
# T5 sequence: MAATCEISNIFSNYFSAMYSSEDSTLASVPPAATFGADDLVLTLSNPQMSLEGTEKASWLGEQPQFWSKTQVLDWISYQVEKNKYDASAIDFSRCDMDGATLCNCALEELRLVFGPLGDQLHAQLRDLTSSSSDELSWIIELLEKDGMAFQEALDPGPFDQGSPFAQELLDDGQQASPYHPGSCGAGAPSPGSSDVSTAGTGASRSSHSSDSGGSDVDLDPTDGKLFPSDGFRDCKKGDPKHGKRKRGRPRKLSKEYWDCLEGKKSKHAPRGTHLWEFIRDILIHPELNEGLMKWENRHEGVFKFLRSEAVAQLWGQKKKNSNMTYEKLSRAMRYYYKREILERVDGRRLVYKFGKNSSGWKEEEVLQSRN
# Method in brief: as §1
# CRX = CRX (Homo sapiens, UniProt O43186 1-299); conditions: protein: recombinant; tags: N-terminal GST; dsDNA, one strand shown
# Method in brief: as §1
# ETV1 = ETV1 (Homo sapiens, UniProt P50549 1-477); conditions: protein: recombinant; tags: N-terminal GST; dsDNA, one strand shown
# Method in brief: as §1
# ERF = target: T6, ERF (Homo sapiens, UniProt P50548 1-548); conditions: protein: recombinant; tags: N-terminal GST; dsDNA, one strand shown
# T6 sequence: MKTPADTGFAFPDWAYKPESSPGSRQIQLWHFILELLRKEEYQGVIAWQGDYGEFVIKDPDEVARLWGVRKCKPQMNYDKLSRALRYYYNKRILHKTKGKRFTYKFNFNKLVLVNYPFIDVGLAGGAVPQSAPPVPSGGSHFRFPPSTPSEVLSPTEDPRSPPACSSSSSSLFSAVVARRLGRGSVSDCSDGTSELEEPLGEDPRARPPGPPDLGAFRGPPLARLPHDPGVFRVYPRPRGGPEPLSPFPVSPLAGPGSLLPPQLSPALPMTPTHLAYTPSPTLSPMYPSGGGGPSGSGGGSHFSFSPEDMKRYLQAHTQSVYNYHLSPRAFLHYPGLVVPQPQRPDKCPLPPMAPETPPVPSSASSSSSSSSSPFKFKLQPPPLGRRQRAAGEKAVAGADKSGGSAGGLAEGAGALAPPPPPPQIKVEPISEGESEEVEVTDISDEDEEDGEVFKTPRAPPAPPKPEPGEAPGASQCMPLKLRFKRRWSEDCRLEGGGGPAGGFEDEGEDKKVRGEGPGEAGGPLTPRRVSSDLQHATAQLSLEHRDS
# Method in brief: as §1
# ETV3L = target: T7, ETV3L (Homo sapiens, UniProt Q6ZN32 1-361); conditions: protein: recombinant; tags: N-terminal GST; dsDNA, one strand shown
# T7 sequence: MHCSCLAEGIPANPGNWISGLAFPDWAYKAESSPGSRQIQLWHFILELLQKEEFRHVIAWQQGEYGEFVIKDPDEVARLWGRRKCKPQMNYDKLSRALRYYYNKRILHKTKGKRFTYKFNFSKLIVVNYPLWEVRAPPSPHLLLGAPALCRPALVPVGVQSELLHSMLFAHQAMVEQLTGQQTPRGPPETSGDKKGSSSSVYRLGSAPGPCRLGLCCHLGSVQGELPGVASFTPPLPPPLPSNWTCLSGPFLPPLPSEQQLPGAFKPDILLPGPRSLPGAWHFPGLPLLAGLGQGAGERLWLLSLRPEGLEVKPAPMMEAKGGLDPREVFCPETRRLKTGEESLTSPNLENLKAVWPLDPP
# Method in brief: as §1
# ETS2 = target: T8, ETS2 (Homo sapiens, UniProt P15036 1-469); conditions: protein: recombinant; tags: N-terminal GST; dsDNA, one strand shown
# T8 sequence: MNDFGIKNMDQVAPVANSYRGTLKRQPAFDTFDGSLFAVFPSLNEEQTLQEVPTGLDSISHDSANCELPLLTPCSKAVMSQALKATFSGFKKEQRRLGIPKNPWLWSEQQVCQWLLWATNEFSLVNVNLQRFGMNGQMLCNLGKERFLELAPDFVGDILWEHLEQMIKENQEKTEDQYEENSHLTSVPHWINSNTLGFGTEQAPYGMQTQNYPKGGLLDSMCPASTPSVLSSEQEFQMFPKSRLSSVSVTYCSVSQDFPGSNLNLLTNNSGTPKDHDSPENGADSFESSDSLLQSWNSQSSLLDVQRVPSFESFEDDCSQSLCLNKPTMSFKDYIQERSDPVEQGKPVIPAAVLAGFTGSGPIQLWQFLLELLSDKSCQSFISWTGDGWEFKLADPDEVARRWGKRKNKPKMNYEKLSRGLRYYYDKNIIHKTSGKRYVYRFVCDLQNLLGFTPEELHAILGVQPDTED
# Method in brief: as §1
# SPDEF = target: T9, SPDEF (Homo sapiens, UniProt O95238 1-335); conditions: protein: recombinant; tags: N-terminal GST; dsDNA, one strand shown
# T9 sequence: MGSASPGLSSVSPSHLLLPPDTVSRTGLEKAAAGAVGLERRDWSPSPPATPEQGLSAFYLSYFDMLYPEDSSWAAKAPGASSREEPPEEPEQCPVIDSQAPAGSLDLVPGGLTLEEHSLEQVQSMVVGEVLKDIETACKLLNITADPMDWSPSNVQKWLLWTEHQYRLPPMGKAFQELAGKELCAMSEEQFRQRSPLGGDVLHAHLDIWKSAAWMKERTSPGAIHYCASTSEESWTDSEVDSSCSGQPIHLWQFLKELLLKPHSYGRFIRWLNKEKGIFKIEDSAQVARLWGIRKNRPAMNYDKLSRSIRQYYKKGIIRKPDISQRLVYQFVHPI
# Method in brief: as §1
# ETV7 = target: T10, ETV7 (Homo sapiens, UniProt Q9Y603 1-341); conditions: protein: recombinant; tags: N-terminal GST; dsDNA, one strand shown
# T10 sequence: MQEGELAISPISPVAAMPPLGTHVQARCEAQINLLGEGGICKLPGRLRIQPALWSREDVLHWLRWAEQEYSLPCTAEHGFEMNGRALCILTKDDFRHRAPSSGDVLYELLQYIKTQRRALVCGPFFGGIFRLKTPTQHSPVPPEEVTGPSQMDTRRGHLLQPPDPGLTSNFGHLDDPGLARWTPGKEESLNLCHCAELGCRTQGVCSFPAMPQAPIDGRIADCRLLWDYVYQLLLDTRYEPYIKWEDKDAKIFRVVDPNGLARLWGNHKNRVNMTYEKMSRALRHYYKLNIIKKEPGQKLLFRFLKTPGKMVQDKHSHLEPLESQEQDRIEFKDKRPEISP
# Method in brief: as §1
# ELF5 = target: T11, ELF5 (Homo sapiens, UniProt Q9UKW6-2 1-255); conditions: protein: recombinant; tags: N-terminal GST; dsDNA, one strand shown
# T11 sequence: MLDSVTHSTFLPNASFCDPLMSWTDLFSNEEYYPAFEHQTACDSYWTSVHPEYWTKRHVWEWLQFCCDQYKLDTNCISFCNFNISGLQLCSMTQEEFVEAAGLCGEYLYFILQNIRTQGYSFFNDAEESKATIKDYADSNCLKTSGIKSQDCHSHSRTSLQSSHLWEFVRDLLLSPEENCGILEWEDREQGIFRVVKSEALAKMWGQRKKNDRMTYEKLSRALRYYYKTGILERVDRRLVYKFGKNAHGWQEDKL
# Method in brief: as §1
# ETV3 = target: T12, ETV3 (Homo sapiens, UniProt P41162-2 1-143); conditions: protein: recombinant; tags: N-terminal GST; dsDNA, one strand shown
# T12 sequence: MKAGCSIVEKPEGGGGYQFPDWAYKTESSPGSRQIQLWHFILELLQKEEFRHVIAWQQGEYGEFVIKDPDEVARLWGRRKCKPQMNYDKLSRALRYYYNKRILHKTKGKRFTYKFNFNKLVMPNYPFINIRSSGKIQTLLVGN
# Method in brief: as §1
# ETV6 = ETV6 (Homo sapiens, UniProt P41212 1-452); conditions: protein: recombinant; tags: N-terminal GST; dsDNA, one strand shown
# Method in brief: as §1
# Sequence of ELF4 (Q99607 whole entry): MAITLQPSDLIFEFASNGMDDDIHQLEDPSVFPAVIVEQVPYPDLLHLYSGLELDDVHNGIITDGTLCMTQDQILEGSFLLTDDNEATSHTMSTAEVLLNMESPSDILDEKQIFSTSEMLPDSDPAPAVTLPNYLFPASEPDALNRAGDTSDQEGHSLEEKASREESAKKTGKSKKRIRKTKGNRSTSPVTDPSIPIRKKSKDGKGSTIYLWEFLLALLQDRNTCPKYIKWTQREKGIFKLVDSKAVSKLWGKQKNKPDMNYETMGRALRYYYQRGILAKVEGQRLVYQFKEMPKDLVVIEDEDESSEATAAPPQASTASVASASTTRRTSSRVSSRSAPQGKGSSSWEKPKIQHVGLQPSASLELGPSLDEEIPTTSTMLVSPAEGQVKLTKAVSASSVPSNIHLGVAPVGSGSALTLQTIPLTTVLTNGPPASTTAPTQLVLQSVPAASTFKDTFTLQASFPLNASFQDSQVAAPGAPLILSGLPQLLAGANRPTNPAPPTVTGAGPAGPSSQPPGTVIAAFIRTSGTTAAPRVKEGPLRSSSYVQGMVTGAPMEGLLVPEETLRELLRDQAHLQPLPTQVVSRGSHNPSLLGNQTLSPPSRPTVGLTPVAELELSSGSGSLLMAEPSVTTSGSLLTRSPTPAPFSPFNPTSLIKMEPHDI
# Sequence of CRX (O43186 whole entry): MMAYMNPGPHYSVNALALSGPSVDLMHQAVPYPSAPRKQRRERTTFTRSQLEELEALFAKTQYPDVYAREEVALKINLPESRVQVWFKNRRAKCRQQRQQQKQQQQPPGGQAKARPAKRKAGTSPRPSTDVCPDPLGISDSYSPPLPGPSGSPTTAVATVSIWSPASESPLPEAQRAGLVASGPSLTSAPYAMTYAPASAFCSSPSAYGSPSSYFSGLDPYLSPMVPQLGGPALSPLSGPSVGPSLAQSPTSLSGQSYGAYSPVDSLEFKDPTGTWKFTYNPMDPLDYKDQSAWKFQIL
# Sequence of ETV1 (P50549 whole entry): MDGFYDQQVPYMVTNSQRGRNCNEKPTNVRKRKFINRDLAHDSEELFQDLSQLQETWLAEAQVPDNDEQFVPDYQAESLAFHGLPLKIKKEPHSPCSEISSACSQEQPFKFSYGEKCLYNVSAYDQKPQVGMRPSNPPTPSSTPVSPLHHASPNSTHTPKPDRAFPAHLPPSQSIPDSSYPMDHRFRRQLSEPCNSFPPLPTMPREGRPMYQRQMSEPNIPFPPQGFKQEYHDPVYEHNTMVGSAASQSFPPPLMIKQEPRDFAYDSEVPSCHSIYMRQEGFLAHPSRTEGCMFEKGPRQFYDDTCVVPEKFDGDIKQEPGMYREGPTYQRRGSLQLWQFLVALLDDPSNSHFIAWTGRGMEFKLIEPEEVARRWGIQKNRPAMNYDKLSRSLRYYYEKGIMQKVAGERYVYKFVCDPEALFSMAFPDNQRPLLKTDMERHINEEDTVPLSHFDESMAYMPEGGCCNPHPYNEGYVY
# Sequence of HSF1 (Q00613 whole entry): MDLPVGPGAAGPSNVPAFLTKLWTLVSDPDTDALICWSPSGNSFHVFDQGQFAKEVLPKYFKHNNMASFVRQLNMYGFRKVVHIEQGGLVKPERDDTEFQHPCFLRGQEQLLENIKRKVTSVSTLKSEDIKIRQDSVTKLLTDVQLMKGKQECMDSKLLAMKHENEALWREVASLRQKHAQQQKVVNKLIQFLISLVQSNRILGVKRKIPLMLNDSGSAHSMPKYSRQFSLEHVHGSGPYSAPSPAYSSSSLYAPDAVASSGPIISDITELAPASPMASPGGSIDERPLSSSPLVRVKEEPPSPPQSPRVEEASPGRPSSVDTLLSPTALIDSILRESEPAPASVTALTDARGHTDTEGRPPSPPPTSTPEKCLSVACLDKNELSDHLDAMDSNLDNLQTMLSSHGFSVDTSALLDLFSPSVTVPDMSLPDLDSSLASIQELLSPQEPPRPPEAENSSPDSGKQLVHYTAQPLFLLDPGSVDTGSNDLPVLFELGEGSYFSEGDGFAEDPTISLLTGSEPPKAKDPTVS
# Sequence of ETV5 (P41161 whole entry): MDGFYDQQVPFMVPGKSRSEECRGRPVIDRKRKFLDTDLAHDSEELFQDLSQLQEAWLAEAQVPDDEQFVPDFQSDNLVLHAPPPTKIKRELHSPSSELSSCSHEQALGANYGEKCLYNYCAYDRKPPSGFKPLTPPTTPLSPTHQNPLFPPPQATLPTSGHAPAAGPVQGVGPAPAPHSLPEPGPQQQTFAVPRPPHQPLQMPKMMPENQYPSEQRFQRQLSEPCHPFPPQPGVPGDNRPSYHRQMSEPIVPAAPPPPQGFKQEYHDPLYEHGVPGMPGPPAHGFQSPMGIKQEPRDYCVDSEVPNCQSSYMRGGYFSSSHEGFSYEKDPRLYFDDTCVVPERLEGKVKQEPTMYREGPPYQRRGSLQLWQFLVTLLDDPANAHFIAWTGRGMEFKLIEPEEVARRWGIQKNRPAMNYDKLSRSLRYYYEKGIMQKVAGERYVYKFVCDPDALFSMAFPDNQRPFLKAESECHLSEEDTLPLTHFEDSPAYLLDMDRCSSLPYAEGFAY
# Sequence of ETV6 (P41212 whole entry): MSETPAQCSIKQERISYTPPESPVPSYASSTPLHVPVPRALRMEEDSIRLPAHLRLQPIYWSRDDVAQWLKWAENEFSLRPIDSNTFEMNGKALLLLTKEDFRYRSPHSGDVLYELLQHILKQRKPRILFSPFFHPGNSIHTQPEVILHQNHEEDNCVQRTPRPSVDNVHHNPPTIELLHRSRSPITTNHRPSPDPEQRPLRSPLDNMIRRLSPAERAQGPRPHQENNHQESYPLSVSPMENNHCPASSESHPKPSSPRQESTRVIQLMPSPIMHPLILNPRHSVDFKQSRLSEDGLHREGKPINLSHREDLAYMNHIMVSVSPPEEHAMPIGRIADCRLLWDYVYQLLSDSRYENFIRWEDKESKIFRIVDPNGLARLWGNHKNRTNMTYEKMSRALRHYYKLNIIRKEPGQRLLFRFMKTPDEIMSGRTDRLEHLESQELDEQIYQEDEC
sequence,measurement,setting,value
CCTCCA,binding signal,FEV,"1.31 fold enrichment (6-mer frequency, TF over GST control)"
same,binding signal,ETV5,"1.34 fold enrichment (6-mer frequency, TF over GST control)"
same,binding signal,HSF1,"1.29 fold enrichment (6-mer frequency, TF over GST control)"
same,binding signal,SPIC,"1.34 fold enrichment (6-mer frequency, TF over GST control)"
same,binding signal,ELF4,"1.38 fold enrichment (6-mer frequency, TF over GST control)"
same,binding signal,ELK4,"1.47 fold enrichment (6-mer frequency, TF over GST control)"
same,binding signal,ETV2,"1.43 fold enrichment (6-mer frequency, TF over GST control)"
same,binding signal,ELF3,"1.02 fold enrichment (6-mer frequency, TF over GST control)"
same,binding signal,CRX,"1.12 fold enrichment (6-mer frequency, TF over GST control)"
same,binding signal,ETV1,"1.36 fold enrichment (6-mer frequency, TF over GST control)"
same,binding signal,ERF,"1.34 fold enrichment (6-mer frequency, TF over GST control)"
same,binding signal,ETV3L,"1.24 fold enrichment (6-mer frequency, TF over GST control)"
same,binding signal,ETS2,"1.31 fold enrichment (6-mer frequency, TF over GST control)"
same,binding signal,SPDEF,"1.34 fold enrichment (6-mer frequency, TF over GST control)"
same,binding signal,ETV7,"1.36 fold enrichment (6-mer frequency, TF over GST control)"
same,binding signal,ELF5,"1.42 fold enrichment (6-mer frequency, TF over GST control)"
same,binding signal,ETV3,"1.24 fold enrichment (6-mer frequency, TF over GST control)"
same,binding signal,ETV6,"1.29 fold enrichment (6-mer frequency, TF over GST control)"
